This is part of a sample that, as a whole, favours compounds with a hit. Of some 79,000 tested, about 15% had one in any assay. Activity calls are given as the source filed them. Rule as the data show it: active = growth inhibition above about 70%; inactive = the rest.
Experiments:
[1] = NCI Yeast Anticancer Drug Screen. Data for the rad50 strain (AID 155);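 also: 0% = growth of vehicle-only cultures of the same strain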; details: S. cerevisiae rad50 strain growth inhibition, active compounds read high
Outline: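 Readout: growth inhibition relative to vehicle-treated cultures. Compound exposure was carried out in a genetically defined yeast strain deficient in DNA damage repair.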

[2] = NCI Yeast Anticancer Drug Screen. Data for the mec2-1 strain (AID 157); details: S. cerevisiae mec2-1 strain, active compounds read high
Outline: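 Strain: mec2-1 (DNA repair/cell cycle alteration). Compound exposure, then growth measured; inhibition expressed relative to vehicle.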

[3] = NCI Yeast Anticancer Drug Screen. Data for the sgs1 mgt1 strain (AID 161);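 also: 0% = growth of cultures given vehicle only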; details: S. cerevisiae sgs1 mgt1 strain, active compounds read high
Outline: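 Test agents were incubated with a DNA-repair-mutant yeast strain. Growth was then read and compared against vehicle-treated controls.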

[4] = NCI Yeast Anticancer Drug Screen. Data for the cln2 rad14 strain (AID 165);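 also: 0% = growth equal to vehicle treated cultures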; details: S. cerevisiae cln2 rad14 strain, active compounds read high
Outline: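 Compounds are applied to the cln2 rad14 yeast strain, and growth is then compared with that of vehicle-treated cultures to give inhibition.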

[5] = NCI Yeast Anticancer Drug Screen. Data for the bub3 strain (AID 167); details: S. cerevisiae bub3 mutant strain, active compounds read high
Outline: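 Readout: yeast growth inhibition, expressed relative to vehicle-only wells. The test organism is a mutant strain from a panel with lesions in DNA repair or checkpoint genes.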

[6] = NCI Yeast Anticancer Drug Screen. Data for the mlh1 rad18 strain (AID 175); details: S. cerevisiae mlh1 rad18 strain growth inhibition, active compounds read high
Outline: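 Read-out is yeast growth inhibition, calculated against vehicle-only controls. The compound was applied to a strain engineered with DNA damage repair alterations.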

[7] = at 5.0 µM (retest, dose inferred, filed as 0.5)
[8] = at 50.0 µM (retest, dose inferred, filed as 5.0)

Measured: growth inhibition

COc1ccccc1NC(=O)c1ccccc1F
inactive: [1]; [7] -154% | [1]; [8] 41% | [1]; at 50.0 µM -2.5% | [2]; [7] -47% | [2]; [8] -41% | [2]; at 50.0 µM 10.7% | [3]; [7] -61% | [3]; [8] -17% | [3]; at 50.0 µM 0.2% | [4]; [7] -60% | [4]; [8] -72% | [4]; at 50.0 µM 4.65% | [5]; [7] -70% | [5]; [8] 9% | [5]; at 50.0 µM -3.5% | [6]; [7] -147% | [6]; [8] -43% | [6]; at 50.0 µM -9.6%

CCOC(CCl)Oc1c(C(C)C)cc(C(C)C)c(Cl)c1C (configuration not stated)
inactive: [1]; [7] 0% | [1]; [8] 20% | [2]; [7] -1% | [2]; [8] 57% | [3]; [7] 1% | [3]; [8] 49% | [4]; [7] 4% | [4]; [8] 26% | [5]; [7] -3% | [5]; [8] 19% | [6]; [7] -1% | [6]; [8] 27%
active: [1]; at 50.0 µM 97.5% | [2]; at 50.0 µM 96.7% | [3]; at 50.0 µM 97.7% | [4]; at 50.0 µM 96.7% | [5]; at 50.0 µM 97.3% | [6]; at 50.0 µM 95%

Cc1ccc(C(C)(C)c2ccc(C(=O)O)cc2)cc1
inactive: [1]; [7] -4% | [1]; [8] -14% | [1]; at 50.0 µM 25.1% | [2]; [7] 3% | [2]; [8] 4% | [2]; at 50.0 µM 10.2% | [3]; [7] -3% | [3]; [8] 0% | [3]; at 50.0 µM 42.5% | [4]; [7] 1% | [4]; [8] -10% | [4]; at 50.0 µM -12.7% | [5]; [7] -6% | [5]; [8] -8% | [5]; at 50.0 µM -2.5% | [6]; [7] 1% | [6]; [8] -7% | [6]; at 50.0 µM 8.9%

S=C(NCCc1ccccn1)N/N=C/c1ccccn1
active: [1]; [8] 99% | [1]; at 50.0 µM 76.5% | [2]; [8] 99% | [2]; at 50.0 µM 84.9% | [3]; [8] 98% | [3]; at 50.0 µM 88.3% | [4]; [8] 97% | [4]; at 50.0 µM 89.8% | [5]; [8] 99% | [5]; at 50.0 µM 90.4% | [6]; [8] 99% | [6]; at 50.0 µM 91.5%
inactive: [1]; [7] 10% | [2]; [7] -1% | [3]; [7] 7% | [4]; [7] -3% | [5]; [7] -17% | [6]; [7] 28%

Clc1ccc(C2SCc3nc4ccccc4n32)cc1Cl (configuration not stated)
inactive: [1]; [7] -8% | [2]; [7] 1% | [3]; [7] 15% | [4]; [7] -16% | [5]; [7] 7% | [6]; [7] 3%
active: [1]; [8] 95% | [1]; at 50.0 µM 97.2% | [2]; [8] 97% | [2]; at 50.0 µM 98.1% | [3]; [8] 96% | [3]; at 50.0 µM 98% | [4]; [8] 95% | [4]; at 50.0 µM 95.6% | [5]; [8] 96% | [5]; at 50.0 µM 96.8% | [6]; [8] 96% | [6]; at 50.0 µM 95%

O=S(O)CCCCCSSc1ccc(Cl)cc1
active: [1]; [8] 81% | [1]; at 50.0 µM 98% | [2]; [8] 100% | [2]; at 50.0 µM 95.8% | [3]; [8] 97% | [3]; at 50.0 µM 98.8% | [4]; [8] 97% | [4]; at 50.0 µM 98.2% | [5]; [8] 99% | [5]; at 50.0 µM 99% | [6]; [8] 97% | [6]; at 50.0 µM 98.2%
inactive: [1]; [7] 3% | [2]; [7] 9% | [3]; [7] 5% | [4]; [7] -2% | [5]; [7] 25% | [6]; [7] 8%

O=c1[nH]c2ccc([N+](=O)[O-])cc2c2ccc(Cl)cc12
active: [1]; at 50.0 µM 77.2% | [6]; at 50.0 µM 71.7%
inactive: [1]; [7] 3% | [1]; [8] 9% | [2]; [7] -5% | [2]; [8] 25% | [2]; at 50.0 µM 51.8% | [3]; [7] -11% | [3]; [8] 16% | [3]; at 50.0 µM 61.8% | [4]; [7] 1% | [4]; [8] 3% | [4]; at 50.0 µM -0.3% | [5]; [7] 0% | [5]; [8] 2% | [5]; at 50.0 µM 7.4% | [6]; [7] 11% | [6]; [8] 40%

CC1(c2ccccc2)Nc2ccccc2C1=Nc1ccccc1 (configuration not stated)
active: [1]; at 50.0 µM 93.5% | [2]; at 50.0 µM 97.7% | [3]; at 50.0 µM 96.3% | [4]; [8] 75% | [4]; at 50.0 µM 97.2% | [5]; [8] 77% | [5]; at 50.0 µM 95.8% | [6]; [8] 86% | [6]; at 50.0 µM 97.3%
inactive: [1]; [7] -1% | [1]; [8] 34% | [2]; [7] -4% | [2]; [8] 30% | [3]; [7] -3% | [3]; [8] 54% | [4]; [7] -8% | [5]; [7] -7% | [6]; [7] -2%

O=C1CC(c2ccccc2)NN1 (configuration not stated)
active: [1]; [8] 92% | [1]; at 50.0 µM 90.9% | [2]; [8] 94% | [2]; at 50.0 µM 90.5% | [3]; [8] 89% | [4]; [8] 93% | [4]; at 50.0 µM 87.8% | [5]; [8] 87% | [5]; at 50.0 µM 88.2% | [6]; [8] 93% | [6]; at 50.0 µM 86.5%
inactive: [1]; [7] -108% | [2]; [7] -42% | [3]; [7] -51% | [3]; at 50.0 µM 69.8% | [4]; [7] -62% | [5]; [7] -71% | [6]; [7] -114%

From PubChem BioAssay (NCI)
